# Data published in PubChem BioAssay AID1159580 (chemical genetic matrix, 2015).
# Screen size: about 5,500 compounds; about 2,000 (36%) were called active. Another 18% or so got no clear call; they are omitted. Some of the results follow. Values without a mark were called inactive. No stated cut-off is given here; in the data, active means normalized growth mostly below about 0.91 (no sharp cut-off); inconclusive means no clear call, values can overlap the other calls; inactive means mostly above about 0.92.
# Assay: chemical genetic growth profiling, strain panel (AID 1159580);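 further: tested at 20 µM; growth read once vehicle control cultures reached saturation at 30 °C; 1 = growth at the plate median or of vehicle wells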
# Conditions: growth OD
structure (smiles),measurement,setting,value
CCCCCCCCCCCC1=C(O)C(=O)C=C(O)C1=O,normalized growth,"S. cerevisiae deletion strains, locus YJL168C, strain set2, stronger effect = lower value",0.975
same,normalized growth,"S. cerevisiae deletion strains, locus YJL187C, strain SWE1 (second series), stronger effect = lower value",0.981
same,normalized growth,"S. cerevisiae deletion strains, locus YJR043C, strain POL32, stronger effect = lower value",0.584 (active)
same,normalized growth,"S. cerevisiae deletion strains, locus YKL068W, stronger effect = lower value",0.936 (active)
same,normalized growth,"S. cerevisiae deletion strains, locus YKL085W, strain MDH1 (second series), stronger effect = lower value",0.513 (active)
same,normalized growth,"S. cerevisiae deletion strains, locus YKL085W, strain MDH1, stronger effect = lower value",0.513 (active)
same,normalized growth,"S. cerevisiae deletion strains, locus YKL160W, strain elf1, stronger effect = lower value",0.805 (active)
same,normalized growth,"S. cerevisiae deletion strains, locus YKR001C, strain vps1, stronger effect = lower value",0.776 (active)
same,normalized growth,"S. cerevisiae deletion strains, locus YKR026C, strain gcn3, stronger effect = lower value",0.82 (active)
same,normalized growth,"S. cerevisiae deletion strains, locus YKR091W, strain srl3, stronger effect = lower value",0.911 (active)
same,normalized growth,"S. cerevisiae deletion strains, locus YLL001W, strain dnm1, stronger effect = lower value",0.502 (active)
same,normalized growth,"S. cerevisiae deletion strains, locus YLL026W, stronger effect = lower value",0.972
same,normalized growth,"S. cerevisiae deletion strains, locus YLL041C, strain sdh2, stronger effect = lower value",0.933
same,normalized growth,"S. cerevisiae deletion strains, locus YLR027C, strain aat2, stronger effect = lower value",0.839 (active)
same,normalized growth,"S. cerevisiae deletion strains, locus YLR039C, strain RIC1, stronger effect = lower value",0.296 (active)
same,normalized growth,"S. cerevisiae deletion strains, locus YLR058C, strain SHM2, stronger effect = lower value",1
same,normalized growth,"S. cerevisiae deletion strains, locus YLR102C, strain apc9, stronger effect = lower value",0.974
same,normalized growth,"S. cerevisiae deletion strains, locus YLR221C, strain rsa3, stronger effect = lower value",0.801 (active)
same,normalized growth,"S. cerevisiae deletion strains, locus YLR258W, strain gsy2, stronger effect = lower value",0.911 (active)
same,normalized growth,"S. cerevisiae deletion strains, locus YLR262C, strain YPT6 (second series), stronger effect = lower value",0.477 (active)
same,normalized growth,"S. cerevisiae deletion strains, locus YLR262C, strain YPT6, stronger effect = lower value",0.414 (active)
same,normalized growth,"S. cerevisiae deletion strains, locus YLR268W, strain sec22, stronger effect = lower value",0.756 (active)
same,normalized growth,"S. cerevisiae deletion strains, locus YLR320W, strain mms22, stronger effect = lower value",0.83 (active)
same,normalized growth,"S. cerevisiae deletion strains, locus YLR330W, strain CHS5, stronger effect = lower value",0.842 (active)
same,normalized growth,"S. cerevisiae deletion strains, locus YLR342W, strain FKS1 (second series), stronger effect = lower value",0.886
same,normalized growth,"S. cerevisiae deletion strains, locus YLR342W, strain FKS1, stronger effect = lower value",0.72 (active)
same,normalized growth,"S. cerevisiae deletion strains, locus YLR357W, strain rsc2, stronger effect = lower value",0.441 (active)
same,normalized growth,"S. cerevisiae deletion strains, locus YLR370C, strain arc18, stronger effect = lower value",0.242 (active)
same,normalized growth,"S. cerevisiae deletion strains, locus YLR371W, strain rom2, stronger effect = lower value",0.945
same,normalized growth,"S. cerevisiae deletion strains, locus YLR384C, strain iki3, stronger effect = lower value",0.989
same,normalized growth,"S. cerevisiae deletion strains, locus YLR418C, strain cdc73, stronger effect = lower value",0.819 (active)
same,normalized growth,"S. cerevisiae deletion strains, locus YML016C, strain PPZ1, stronger effect = lower value",0.991
same,normalized growth,"S. cerevisiae deletion strains, locus YML032C, strain rad52, stronger effect = lower value",0.882 (active)
same,normalized growth,"S. cerevisiae deletion strains, locus YML120C, strain ndi1, stronger effect = lower value",0.952
same,normalized growth,"S. cerevisiae deletion strains, locus YML124C, strain tub3, stronger effect = lower value",0.975
same,normalized growth,"S. cerevisiae deletion strains, locus YMR058W, strain fet3, stronger effect = lower value",0.0857 (active)
same,normalized growth,"S. cerevisiae deletion strains, locus YMR078C, strain ctf18, stronger effect = lower value",0.96
same,normalized growth,"S. cerevisiae deletion strains, locus YMR125W, strain sto1, stronger effect = lower value",0.832 (active)
same,normalized growth,"S. cerevisiae deletion strains, locus YMR129W, stronger effect = lower value",0.883 (active)
same,normalized growth,"S. cerevisiae deletion strains, locus YMR205C, strain PFK2, stronger effect = lower value",0.901
same,normalized growth,"S. cerevisiae deletion strains, locus YMR223W, strain ubp8, stronger effect = lower value",0.87 (active)
same,normalized growth,"S. cerevisiae deletion strains, locus YMR231W, strain pep5, stronger effect = lower value",0.69 (active)
same,normalized growth,"S. cerevisiae deletion strains, locus YMR263W, strain SAP30, stronger effect = lower value",0.766 (active)
same,normalized growth,"S. cerevisiae deletion strains, locus YMR307W, strain GAS1, stronger effect = lower value",0.378 (active)
same,normalized growth,"S. cerevisiae deletion strains, locus YNL067W, strain RPL9B, stronger effect = lower value",0.823 (active)
same,normalized growth,"S. cerevisiae deletion strains, locus YNL071W, strain lat1, stronger effect = lower value",0.912 (active)
same,normalized growth,"S. cerevisiae deletion strains, locus YNL128W, strain TEP1, stronger effect = lower value",0.683 (active)
same,normalized growth,"S. cerevisiae deletion strains, locus YNL209W, strain ssb2, stronger effect = lower value",0.61 (active)
same,normalized growth,"S. cerevisiae deletion strains, locus YNL233W, strain BNI4, stronger effect = lower value",0.857 (active)
same,normalized growth,"S. cerevisiae deletion strains, locus YNL248C, strain rpa49, stronger effect = lower value",0.757 (active)
same,normalized growth,"S. cerevisiae deletion strains, locus YNL250W, strain rad50, stronger effect = lower value",0.738 (active)
same,normalized growth,"S. cerevisiae deletion strains, locus YNL271C, strain bni1, stronger effect = lower value",0.636 (active)
same,normalized growth,"S. cerevisiae deletion strains, locus YNL298W, strain CLA4, stronger effect = lower value",0.66 (active)
same,normalized growth,"S. cerevisiae deletion strains, locus YNL307C, strain MCK1, stronger effect = lower value",0.857 (active)
same,normalized growth,"S. cerevisiae deletion strains, locus YNL322C, strain KRE1 (second series), stronger effect = lower value",0.922
same,normalized growth,"S. cerevisiae deletion strains, locus YNR049C, strain mso1, stronger effect = lower value",0.638 (active)
same,normalized growth,"S. cerevisiae deletion strains, locus YNR052C, strain pop2, stronger effect = lower value",0.866 (active)
same,normalized growth,"S. cerevisiae deletion strains, locus YOL012C, strain htz1",0.529
same,normalized growth,"S. cerevisiae deletion strains, locus YOL147C, strain pex11, stronger effect = lower value",0.871 (active)
same,normalized growth,"S. cerevisiae deletion strains, locus YOR001W, strain rrp6, stronger effect = lower value",0.86 (active)
same,normalized growth,"S. cerevisiae deletion strains, locus YOR061W, strain CKA2, stronger effect = lower value",0.986
same,normalized growth,"S. cerevisiae deletion strains, locus YOR069W, strain VPS5, stronger effect = lower value",0.983
same,normalized growth,"S. cerevisiae deletion strains, locus YOR070C, strain gyp1, stronger effect = lower value",0.97
same,normalized growth,"S. cerevisiae deletion strains, locus YOR080W, strain dia2, stronger effect = lower value",0.946
same,normalized growth,"S. cerevisiae deletion strains, locus YOR083W, strain WHI5, stronger effect = lower value",0.807 (active)
same,normalized growth,"S. cerevisiae deletion strains, locus YOR106W, strain vam3, stronger effect = lower value",0.637 (active)
same,normalized growth,"S. cerevisiae deletion strains, locus YOR136W, strain idh2, stronger effect = lower value",0.919 (active)
same,normalized growth,"S. cerevisiae deletion strains, locus YOR144C, strain elg1, stronger effect = lower value",0.877 (active)
same,normalized growth,"S. cerevisiae deletion strains, locus YOR184W, strain ser1, stronger effect = lower value",0.875
same,normalized growth,"S. cerevisiae deletion strains, locus YOR265W, strain rbl2, stronger effect = lower value",0.867 (active)
same,normalized growth,"S. cerevisiae deletion strains, locus YOR270C, strain vph1, stronger effect = lower value",0.298 (active)
same,normalized growth,"S. cerevisiae deletion strains, locus YOR290C, strain snf2, stronger effect = lower value",0.471 (active)
same,normalized growth,"S. cerevisiae deletion strains, locus YOR316C, strain cot1, stronger effect = lower value",0.999
same,normalized growth,"S. cerevisiae deletion strains, locus YPL051W, strain arl3, stronger effect = lower value",0.768 (active)
same,normalized growth,"S. cerevisiae deletion strains, locus YPL055C, strain LGE1, stronger effect = lower value",0.483 (active)
same,normalized growth,"S. cerevisiae deletion strains, locus YPL078C, strain atp4, stronger effect = lower value",0.647 (active)
same,normalized growth,"S. cerevisiae deletion strains, locus YPL106C, strain sse1, stronger effect = lower value",0.794 (active)
same,normalized growth,"S. cerevisiae deletion strains, locus YPL240C, strain hsp82, stronger effect = lower value",0.907 (active)
same,normalized growth,"S. cerevisiae deletion strains, locus YPL241C, strain CIN2, stronger effect = lower value",0.851 (active)
same,normalized growth,"S. cerevisiae deletion strains, locus YPR119W, strain clb2, stronger effect = lower value",0.986
same,normalized growth,"S. cerevisiae deletion strains, locus YPR141C, strain kar3, stronger effect = lower value",0.735 (active)
same,normalized growth,"S. cerevisiae deletion strains, locus YPR163C, strain tif3, stronger effect = lower value",0.977
same,normalized growth,"S. cerevisiae deletion strains, locus YPR167C, strain met16, stronger effect = lower value",0.846 (active)
same,normalized growth,"S. cerevisiae deletion strains, strain wtn01, stronger effect = lower value",0.871 (active)
same,normalized growth,"S. cerevisiae strains, strain wild type, stronger effect = lower value",0.693 (active)
